Reference: ChEMBL document CHEMBL3988442, “University of Dundee, Small-Polar-MMV Screening Library” (2021)
The whole screen tested about 48,000 compounds, of which about 13,000 (27%) showed an effect of 50% or more. The list shows a part of the results.

test system: Wolbachia pipientis; experiment: Anti-Wolbachia Cell-Based Screen; type: functional; set-up: scale not given: in the data most compounds retested in dose-response had high values; conditions: 5 µM

Compound | Percent Effect [%]
CCn1cc(S(=O)(=O)N2CCC(C3CCCCN(C)C3=O)CC2)c(C)n1 (stereo not drawn) | 91.1
CCC(C)NC(=O)c1ccc(CNC(=O)COC)cc1 (stereo not drawn) | 4.124
O=C(NS(=O)(=O)c1cnn(-c2ccccc2F)c1)c1ccoc1 | 8.506
CCC[C@H]1CN(c2nc(CO)cs2)C[C@@H]1NC(=O)C1(COC)CC1 | 96.14
CCCN(CC)Cn1ncc2cn(-c3ccccc3)nc2c1=O | 21.01
O=C(O)C(F)(F)F.O=C1CCCN1Cc1ncn2c1CN(Cc1cccs1)CCC2 | -6.025
O=C(NCC1(O)CCSC1)c1cccc(-n2cccn2)c1 (stereo not drawn) | 105.6
c1cncc(OCc2nc(C3CC3)nn2-c2ccc3c(c2)OCCO3)c1 | 1.227
Cc1nnc2ccc(N3CCC4(CCOC4)C3)nn12 (stereo not drawn) | -16.97
CN1CCN(C(=O)c2ccc(=O)n(C)c2)c2ccccc21 | 6.731
Cc1ccc(NC(=O)NC(C)C(=O)N2CCS(=O)(=O)CC2)cc1 (stereo not drawn) | -2.937
COCCN1CCCC2(CCN(c3cc(C)c(C#N)c(C)n3)C2)C1=O (stereo not drawn) | 99.04
Cc1occc1C(=O)NCC(=O)N(C)CCCOc1ccccc1 | 11.74
Cn1ncc2c(=O)[nH]c(N3CCCC3c3cccs3)nc21 (stereo not drawn) | 2.416
CSc1ncc(CNC(C)c2cnn(-c3ccccc3)c2C)cn1 (stereo not drawn) | 31.2
CC(C(=O)NCc1ccnc(N2CCN(C)CC2)c1)n1cccn1 (stereo not drawn) | -2.51
Cl.O=C(c1cccnc1)N1CCC2(CC1)CNc1c(F)cccc12 | 106.5

Compound | Percent Effect [%]
Cn1cccc(NC(=O)N2CCC(COCc3ccccc3)C2)c1=O (stereo not drawn) | 7.256
CCn1cc(CN2CCCC(COc3ccc(F)cc3)C2)cn1 (stereo not drawn) | 31.54
CCc1nnc2n1CCN(C(=O)c1cc3ccccc3[nH]1)C2 | 108.3
Cc1nn(C)cc1C(=O)N1C[C@H]2CC[C@@H]1CN(S(=O)(=O)N(C)C)C2 | 7.621
Cn1nnc2c1CCN(S(C)(=O)=O)C2COCc1ccccc1 (stereo not drawn) | -3.39
CC(C)n1ccnc1CN1CCOC(C)(C(=O)N2CCOCC2)C1 (stereo not drawn) | 127.3
CO[C@@H]1CCC[C@@H](NC(=O)C(C)(C)c2cccc(F)c2)[C@H]1O | 116.6
Cc1ccsc1C(=O)NC1CCS(=O)(=O)c2ccccc21 (stereo not drawn) | 9
Cc1nn(C)c(C)c1CN(Cc1cccn1-c1ncccn1)C(C)C | -15.44
COc1ccnc(N2CCN(C(=O)c3csc(C(C)C)n3)CC2)n1 | -5.502
CC(NC(=O)CCOc1ccccc1Cl)c1nnc2n1CCC2 (stereo not drawn) | 1.83
CCOC1COC2(CCN(Cc3cccnc3OC)CC2)C1.O=C(O)C(F)(F)F.O=C(O)C(F)(F)F (stereo not drawn) | 97.13
COCC(=O)N1CCN(C)c2ncccc2C1 | 4.839
CC(C)COC(C)C(=O)N1CCCCC1 (stereo not drawn) | 22.01
NS(=O)(=O)c1cnc(NCC2(c3ccccc3)CCC2)s1 | -8.019
Cc1cccc(NC(=O)CNC(=O)c2ccccc2F)c1 | -4.999
